Marburg entry inh: Marburg virus entry inhibition; Potency, µM (titrated, usually from 37.8 µM), hits mostly inhibitors; Marburg virus pseudotyped entry inhibition, cell reporter; 300,000 compounds, 1.8% hits; AID 540276; calls by dose curve; tested in HEK293 cells
VACV Venus inh: inhibitors of vaccinia virus (Venus reporter); AID 720580; Potency, µM (doses to about 36.5 µM), most hits filed as inhibitors; 330,000 compounds, 0.46% hits; Vaccinia virus Venus reporter expression, fluorescence; calls by dose curve; tested in A549 cells; also: nearly all actives have a fitted effect of over 30% in size
LASV entry inh: blocks Lassa virus binding to or entry into cells; Lassa virus pseudotype entry inhibition, cell reporter; Potency, µM (doses to about 37.9 µM), usual class: inhibitors; 300,000 compounds, 1.2% hits; AID 540256; calls by dose curve; tested in HEK293 cells; also: nearly all actives have a fitted effect of over 50% in size
Vaccinia mCherry: vaccinia inhibition (mCherry reporter). 310,000 compounds, 0.63% hits. AID 720579. Potency, µM (top dose mostly 36.5 µM), most hits filed as inhibitors. Vaccinia virus mCherry reporter infection, fluorescence; calls by dose curve; tested in A549 cells; also: nearly all actives have a fitted effect of over 35% in size
Large screens that a line does not name were inactive; ! = repeats disagree. Compounds with a hit are over-represented: about 2.5% of the library has one in this group of screens.

C/C(=N\Nc1ccc(Cl)cc1)c1ccccn1	Marburg entry inh inconclusive
COc1ccc(/C=N/NC(=O)c2[nH]c3ccc(C)cc3c2-c2ccccc2)c(C(=O)O)c1OC	Vaccinia mCherry inconclusive
Cc1csc(NC(=O)c2ccc3c(c2)OCO3)n1	Marburg entry inh inconclusive, LASV entry inh 7.08µM
COC(=O)[C@@]1(Cc2ccc(F)cc2)[C@H]2c3cc(C(=O)N(C)C)n(Cc4ccc(OC)c(OC)c4)c3C[C@H]2CN1C(=O)c1ccccc1	Marburg entry inh inconclusive, LASV entry inh inconclusive
CCC(C)(C)n1nnnc1C(C(C)C)N(Cc1ccco1)Cc1cc2cc3c(cc2[nH]c1=O)OCO3 (stereo not drawn)	Marburg entry inh 16.4µM (no result: VACV Venus inh, Vaccinia mCherry)
CCOC(=O)C1=C(O)c2ccccc2C(=O)/C1=C\c1ccc(CC)cc1	Marburg entry inh 2.1µM, LASV entry inh inconclusive (no result: VACV Venus inh, Vaccinia mCherry)
COc1ccc(Nc2nnc(SCC(=O)/C=C3/N(C)c4ccccc4C3(C)C)s2)cc1	Marburg entry inh inconclusive, LASV entry inh 14.1µM
Cc1ccc(-c2cc(Cc3ccccc3)c(=O)[nH]n2)cc1	LASV entry inh 2.51µM, Vaccinia mCherry inconclusive
C[C@H]1[C@@H](c2ccccc2)Oc2c(Cl)cccc2S(=O)(=O)N1Cc1ccc(Cl)cc1	none (no result: Marburg entry inh, VACV Venus inh, Vaccinia mCherry)
CN(C)CC(C)(O)c1ccc2c(c1)CN(Cc1cccn1-c1ncccn1)CCO2 (stereo not drawn)	none (no result: Marburg entry inh, LASV entry inh)
CCCC/C(O)=C1\C(=O)CC(C)(C)CC1=Nc1ccccc1OC	Marburg entry inh inconclusive (no result: VACV Venus inh, Vaccinia mCherry)
COc1ncnc2c1ncn2CCCNCC(c1ccccc1)c1ccccc1	none (no result: Marburg entry inh, LASV entry inh)
CC(C)COc1cccc(-c2cc(C(=O)N/N=C/c3ccncc3)c3ccccc3n2)c1	Marburg entry inh 2.82µM, LASV entry inh inconclusive, Vaccinia mCherry inconclusive
O=C(CN1CCN(S(=O)(=O)c2ccc(Br)cc2)CC1)N/N=C/c1ccc(Cl)c([N+](=O)[O-])c1	Marburg entry inh 14.6µM, LASV entry inh inconclusive
CN(C)CCCNc1ncnc2oc(-c3ccccc3)c(-c3ccccc3)c12	Marburg entry inh 8.9µM, VACV Venus inh inconclusive, LASV entry inh inconclusive
O=C(c1ccc(Cl)cc1)C1CCCN(Cc2cccn2-c2ccccn2)C1 (stereo not drawn)	Marburg entry inh 4µM, LASV entry inh inconclusive
O=C1CC[C@@H](C(=O)NCC2Cc3cc(Cl)cc(-c4ccc5[nH]ccc5c4)c3O2)N1 (stereo partly drawn)	none (no result: Marburg entry inh, LASV entry inh)
c1ccc(-c2ccccc2OCCCN2CCCCCC2)cc1	Vaccinia mCherry inconclusive (no result: Marburg entry inh, LASV entry inh)
Cc1ccc(CNC(=O)C(=O)NCCC2CCCCN2S(=O)(=O)c2cccs2)cc1 (stereo not drawn)	Marburg entry inh inconclusive, LASV entry inh inconclusive
CN(Cc1ccccc1)CC(O)COc1ccc(CNCc2ccc(Cl)s2)cc1 (stereo not drawn)	Marburg entry inh 2.5µM, LASV entry inh inconclusive, Vaccinia mCherry inconclusive
C[C@@H]1COC(=O)[C@H](Cc2ccc(F)cc2)CC/C=C/C[C@@H](CC(=O)N[C@@H](CO)Cc2ccccc2)C(=O)N1	Vaccinia mCherry inconclusive (no result: Marburg entry inh, LASV entry inh)
Cc1c(Cl)cccc1NC(=S)NCCc1ccc(C(F)(F)F)cc1	Marburg entry inh 10µM, LASV entry inh inconclusive
COc1ccc(NC(=O)CSc2c3c(nc4ccccc24)CCC3)c(OC)c1	Marburg entry inh 2.2µM, Vaccinia mCherry inconclusive
O=S(=O)(c1ccccc1)N(CC(F)(F)F)c1ccc(C(O)(C(F)(F)F)C(F)(F)F)cc1	VACV Venus inh 11.2µM!, Vaccinia mCherry inconclusive (no result: Marburg entry inh, LASV entry inh)
COc1cc(/C=N/Nc2nc(N3CCCC3)nc(N3CCCC3)n2)ccc1O	none (no result: VACV Venus inh, Vaccinia mCherry)
Fc1ccccc1-c1nc(-c2ccccc2)oc1NCc1ccccc1	none (no result: VACV Venus inh, LASV entry inh, Vaccinia mCherry)
CC(=O)/C(C#N)=C1\NC(=O)C(Cc2ccccc2Cl)S1 (stereo not drawn)	Marburg entry inh inconclusive, LASV entry inh 2.31µM, Vaccinia mCherry inconclusive
CC1=CC(Cc2ccc(C)cc2)C(=O)N=N1 (stereo not drawn)	none (no result: VACV Venus inh, LASV entry inh, Vaccinia mCherry)
COCCN1C(=O)NC(c2ccc(Br)cc2)C(C(C)=O)=C1C (stereo not drawn)	none (no result: VACV Venus inh, LASV entry inh, Vaccinia mCherry)
CCN1CCC(CNCc2cn(-c3ccc(OC)cc3)nc2-c2ccccc2Cl)C1 (stereo not drawn)	Marburg entry inh 4µM, LASV entry inh inconclusive, Vaccinia mCherry inconclusive
Cc1ccc(S(=O)(=O)N2CCN(c3nc(-c4ccc(CN5CCNCC5)s4)nc4ccccc34)CC2)cc1	none (no result: Marburg entry inh, LASV entry inh)
CCc1nn(CC(=O)NCc2ccccc2)c(=O)c2cccn12	Marburg entry inh inconclusive, LASV entry inh 11µM
CC(=O)Oc1ccc(/C=C/c2nc3ccccc3c(=O)o2)cc1	Marburg entry inh inconclusive, LASV entry inh inconclusive

Assay outcomes deposited in PubChem BioAssay by National Center for Advancing Translational Sciences (NCATS).
